For part of these data: Entries with a potency or affinity are not part of this list. Calls of active or inactive are those of the source.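 The calls were made as follows, unless noted: active = earlier screen potentiator hit that boosts the TRPC4 ion channel at some dose, with a dose response; inactive = no potentiation, no dose response, or not a prior hit.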
Legend:
[1] = tested on: TRPC4 beta (transient receptor potential cation channel C4), mouse; assay: activators of mouse TRPC4 channel, confirmation, cell-based, Fluo4 calcium, HEK293 TRPC4beta/mu-opioid, duplicates, 10 µM (AID 2426;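 active = fluorescence ratio normalized to control raised more than 50% in primary screen plus both repeat runs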;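 as to activation: percent rise of integrated ratio over buffer wells lacking compound which define 0%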); details: Fluo4 calcium fluorescence, at 10 µM; active compounds read high
[2] = tested on: transient receptor potential cation channel C4 beta (TRPC4), mouse; assay: activators of mouse TRPC4 channel, confirmation, cell-based, second round, Fluo4, HEK293 TRPC4beta/mu-opioid, 1 µM (AID 2461;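 active = primary screen active and over 50% activation in each of two duplicate runs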;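 as to activation: 0% = wells without test compound as baseline of integrated fluorescence ratio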); details: Fluo4 calcium fluorescence, at 1 µM; active compounds read high
[3] = tested on: TRPC4 (transient receptor potential cation channel C4 beta), mouse; assay: positive allosteric modulators of mouse TRPC4, confirmation, cell-based, second round, Fluo-4, HEK293 TRPC4beta/mu-opioid, 1 µM (AID 2554;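 active = primary screen hit whose fluorescence ratio, in both repeats, exceeds the weak agonist control mean by 3 SD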); details: DAMGO EC20, Fluo-4 calcium flux, at 1 µM; active compounds read high
[4] = tested on: TRPC4 beta (transient receptor potential cation channel C4), mouse; assay: positive allosteric modulators of mouse TRPC4, confirmation, cell-based, Fluo-4, HEK293 TRPC4beta/mu-opioid (AID 2555;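 active = primary screen hit whose calcium fluorescence ratio, in both repeats, exceeds the weak agonist control mean by 3 SD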); details: DAMGO EC20, Fluo-4 calcium flux, at 10 µM; active compounds read high
[5] = target: Short transient receptor potential channel 4 (Mus musculus) (UniProt Q9QUQ5); assay: inhibitors of mouse TRPC4 channel, confirmation, cell-based, Fluo4, HEK293 TRPC4beta/mu-opioid (AID 2636;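 active = calcium signal cut by more than 3 SD below the full-agonist control yet still positive, in both repeats and the earlier primary screen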); details: DAMGO, Fluo4 calcium flux, at 10 µM; active compounds read high
Sequence of Short transient receptor potential channel 4 (Mus musculus) (Q9QUQ5 whole entry, looked up): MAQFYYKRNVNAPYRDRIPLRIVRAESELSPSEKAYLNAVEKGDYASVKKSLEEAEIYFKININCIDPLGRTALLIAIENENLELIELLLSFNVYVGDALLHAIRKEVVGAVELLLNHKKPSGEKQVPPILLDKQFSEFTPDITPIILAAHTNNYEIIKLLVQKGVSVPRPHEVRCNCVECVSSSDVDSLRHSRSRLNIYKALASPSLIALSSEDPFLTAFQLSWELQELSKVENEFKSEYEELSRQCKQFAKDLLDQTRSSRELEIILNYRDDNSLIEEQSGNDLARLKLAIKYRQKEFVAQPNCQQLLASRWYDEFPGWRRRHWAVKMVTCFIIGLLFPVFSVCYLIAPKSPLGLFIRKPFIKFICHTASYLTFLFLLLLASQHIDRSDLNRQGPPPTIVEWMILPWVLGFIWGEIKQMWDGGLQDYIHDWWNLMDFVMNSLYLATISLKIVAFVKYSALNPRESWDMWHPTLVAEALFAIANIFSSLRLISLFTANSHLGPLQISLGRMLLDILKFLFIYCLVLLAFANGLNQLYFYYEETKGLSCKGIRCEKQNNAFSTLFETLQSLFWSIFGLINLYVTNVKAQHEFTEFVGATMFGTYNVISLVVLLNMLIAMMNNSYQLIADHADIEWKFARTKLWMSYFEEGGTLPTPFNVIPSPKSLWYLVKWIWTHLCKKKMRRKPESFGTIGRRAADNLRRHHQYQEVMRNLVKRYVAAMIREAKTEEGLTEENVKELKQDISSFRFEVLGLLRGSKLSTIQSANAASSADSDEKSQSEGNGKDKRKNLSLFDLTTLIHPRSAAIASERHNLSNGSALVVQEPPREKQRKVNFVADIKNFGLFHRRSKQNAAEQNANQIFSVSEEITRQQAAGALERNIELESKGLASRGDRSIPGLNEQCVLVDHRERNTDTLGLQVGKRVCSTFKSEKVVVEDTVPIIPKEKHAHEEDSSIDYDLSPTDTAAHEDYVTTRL

[6] = target: Short transient receptor potential channel 4 (Mus musculus) (UniProt Q9QUQ5); assay: inhibitors of mouse TRPC4 channel, confirmation, cell-based, second round, Fluo4, HEK293 TRPC4beta/mu-opioid, 1 µM (AID 2637;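 active = calcium signal ratio cut to more than 3 SD under the fully stimulated control mean yet still positive, in both repeats and the primary screen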;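 as to inhibition: percent of integrated ratio relative to wells lacking test compound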); details: Fluo4 calcium flux, DAMGO, at 1 µM; active compounds read high
[7] = target: Short transient receptor potential channel 4 (Mus musculus) (UniProt Q9QUQ5); assay: TRPC4 positive allosteric modulators, dose response, cell-based, HEK293 TRPC4/mu-opioid, Fluo-4 calcium, EC20 DAMGO (AID 434941);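 also: calcium entry triggered by an EC20 dose of DAMGO at the co-expressed mu-opioid receptor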
[8] = target: Short transient receptor potential channel 6 (Mus musculus) (UniProt Q61143); assay: inhibition of mouse TRPC6 channel, confirmation, selectivity assay for TRPC4 inhibitor project, cell-based, HEK293, membrane potential dye, duplicate (AID 434948;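 active = active in primary screen and both duplicates, each dropping signal beyond three positive-control SD with fluorescence still positive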); details: HEK293 TRPC6, membrane potential dye fluorescence, at 10 µM, stimulated with maximal-effect acetylcholine; active compounds read high
Sequence of Short transient receptor potential channel 6 (Mus musculus) (Q61143 whole entry, looked up): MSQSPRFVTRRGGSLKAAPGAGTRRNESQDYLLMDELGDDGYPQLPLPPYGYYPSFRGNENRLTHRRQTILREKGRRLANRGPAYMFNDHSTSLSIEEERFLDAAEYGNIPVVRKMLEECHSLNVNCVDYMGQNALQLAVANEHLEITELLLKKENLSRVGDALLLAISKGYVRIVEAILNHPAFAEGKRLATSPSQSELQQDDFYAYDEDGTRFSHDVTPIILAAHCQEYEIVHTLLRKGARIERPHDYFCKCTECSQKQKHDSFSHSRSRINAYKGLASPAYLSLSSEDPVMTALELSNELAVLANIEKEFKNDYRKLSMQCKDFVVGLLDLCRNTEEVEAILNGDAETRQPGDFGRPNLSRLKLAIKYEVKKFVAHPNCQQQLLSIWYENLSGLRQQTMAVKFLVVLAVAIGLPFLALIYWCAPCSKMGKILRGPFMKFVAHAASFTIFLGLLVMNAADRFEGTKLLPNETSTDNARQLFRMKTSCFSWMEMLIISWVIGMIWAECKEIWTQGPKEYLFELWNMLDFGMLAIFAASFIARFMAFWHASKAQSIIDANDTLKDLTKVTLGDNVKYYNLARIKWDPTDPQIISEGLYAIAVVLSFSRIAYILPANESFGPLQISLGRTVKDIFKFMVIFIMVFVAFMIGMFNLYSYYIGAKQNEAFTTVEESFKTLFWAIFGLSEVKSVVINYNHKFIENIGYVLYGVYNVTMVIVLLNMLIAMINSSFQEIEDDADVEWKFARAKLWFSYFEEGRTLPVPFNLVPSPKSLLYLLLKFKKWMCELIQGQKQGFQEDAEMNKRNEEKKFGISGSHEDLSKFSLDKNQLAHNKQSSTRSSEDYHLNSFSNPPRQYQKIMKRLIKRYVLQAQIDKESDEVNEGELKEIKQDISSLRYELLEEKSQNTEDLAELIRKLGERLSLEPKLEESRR

[9] = target: Short transient receptor potential channel 6 (Mus musculus) (UniProt Q61143); assay: activation of mouse TRPC6 channel, confirmation, selectivity assay for TRPC4 activator project, cell-based, HEK293, membrane potential dye, duplicate (AID 434950;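 active = membrane potential signal rise above negative control mean plus 3 SD in both duplicates, also active in the earlier TRPC4 screen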;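 as to activation: 0% = buffer only wells and 100% = acetylcholine maximal-effect wells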); details: HEK293 TRPC6, membrane potential fluorescence, at 10 µM; active compounds read high
[10] = target: Short transient receptor potential channel 6 (Mus musculus) (UniProt Q61143); assay: TRPC6 potentiation by TRPC4 potentiator hits, confirmation, selectivity assay for TRPC4 potentiator project, HEK293 cells, membrane potential dye, duplicate (AID 434952;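 active = compound raising the membrane signal above positive-control mean plus 3 SD in both repeats, and a primary screen hit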); details: HEK293 TRPC6, membrane potential dye fluorescence, at 10 µM, maximal acetylcholine added after compound; active compounds read high
[11] = target: Short transient receptor potential channel 4 (Mus musculus) (UniProt Q9QUQ5); assay: calcium flux activators in TRPC4/5HT1a cells, counter-screen for TRPC4 activator project, cell-based, second counter screen, HEK293 TRPC4/5HT1a, Fluo-4 (AID 434977;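 active = calcium signal rise above buffer-control mean plus 5 SD in both duplicates, and also a hit in the primary screen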;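 as to activation: plate controls were assay buffer for no effect and maximal serotonin response for full effect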); details: Fluo-4 calcium flux, at 10 µM; active compounds read high
[12] = calcium flux inhibitors in TRPC4/5HT1a cells, confirmation, counter-screen for TRPC4 inhibitor project, cell-based, second counter screen, HEK293 TRPC4/5HT1a, Fluo-4 (AID 434978;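 active = primary screen active whose calcium signal fell more than 3 SD beyond the full-serotonin control mean in both duplicate plates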;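 as to outcome: serotonin given first at submaximal then at maximal dose after compound preincubation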); details: Fluo-4 calcium flux, at 10 µM, serotonin added to trigger calcium flux; active compounds read high
[13] = tested on: TRPC4 (mouse), co-expressed with 5HT1a in HEK293; assay: calcium flux potentiators in TRPC4/5HT1a cells, confirmation, counter-screen for TRPC4 potentiator project, cell-based, second counter screen, HEK293 TRPC4/5HT1a, Fluo-4 (AID 434979;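 active = signal rise over 3 SD above mean of control wells given weak agonist, in both repeats and first screen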); details: Fluo-4 calcium flux, at 10 µM, serotonin added at its EC20 dose; active compounds read high
[14] = calcium flux activation in mu-opioid HEK293 cells, confirmation, counter-screen for TRPC4 activator project, cell-based, HEK293 mu-opioid receptor line (AID 449723;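 active = hit in primary screen, with calcium signal over 5 SD above buffer well mean in both duplicates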;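 also: counter screen cells carry the mu-opioid receptor alone and lack TRPC4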); details: Fluo-4 calcium fluorescence, at 10 µM; active compounds read high
[15] = calcium flux enhancement in mu-opioid HEK293 cells, confirmation, counter-screen for TRPC4 allosteric potentiator project, cell-based, HEK293 mu-opioid receptor line (AID 449724;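 active = calcium signal rise more than 3 SD above the low-dose agonist control mean, in both duplicate plates and the primary screen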;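 also: HEK293 cells carrying mu-opioid receptor only with no TRPC4 channel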); details: Fluo-4 calcium flux, at 10 µM, compound added before EC20 DAMGO stimulus; active compounds read high
[16] = target: Short transient receptor potential channel 4 (Mus musculus) (UniProt Q9QUQ5); assay: mouse TRPC4 channel inhibitors, dose response, cell-based, HEK293 TRPC4/mu-opioid, Fluo-4 calcium (AID 434942;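 active = primary screen inhibitor hit that blocks the TRPC4 channel at some tested dose, yielding a dose curve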)

Cc1ccc(S(=O)(=O)Nc2cccc(C(=O)NCC(c3ccccc3)N(C)C)c2)cc1F (centres undefined)
inactive: outcome [2] | outcome [3] | outcome [4] | outcome [5] | outcome [7] | outcome [8] | outcome [10] | outcome [11] | outcome [12] | outcome [13] | outcome [14] | outcome [15]
active: activation [1] 84% | inhibition [6] 78% | activation [9] 37.5%

Cc1onc(-c2ccccc2)c1C(=O)NNC(=S)NC(=O)c1ccc(Br)cc1
inactive: outcome [2] | outcome [3] | outcome [4] | outcome [5] | outcome [6] | outcome [7] | outcome [16] | outcome [8] | outcome [9] | outcome [10] | outcome [12] | outcome [13] | outcome [15]
active: activation [1] 263% | activation [11] 190% | activation [14] 70.7%

O=c1c2ccccc2[nH]c(=S)n1Cc1cccnc1
active: inhibition [5] 94%
inactive: outcome [1] | outcome [2] | outcome [3] | outcome [4] | outcome [6] | outcome [7] | outcome [8] | outcome [9] | outcome [10] | outcome [11] | outcome [12] | outcome [13] | outcome [14] | outcome [15]

CCCOc1ccc(C(=O)NNC(=S)NC(=O)c2cccs2)cc1
active: activation [1] 104% | activation [11] 71.2% | activation [14] 22.6%
inactive: outcome [2] | outcome [3] | outcome [4] | outcome [5] | outcome [6] | outcome [7] | outcome [16] | outcome [8] | outcome [9] | outcome [10] | outcome [12] | outcome [13] | outcome [15]

O=c1c2cc(Br)ccc2nc(-c2ccc(Cl)cc2)n1O
inactive: outcome [2] | outcome [3] | outcome [4] | outcome [5] | outcome [6] | outcome [7] | outcome [16] | outcome [8] | outcome [9] | outcome [10] | outcome [12] | outcome [13] | outcome [15]
active: activation [1] 268% | activation [11] 102% | activation [14] 31.7%

CCCCC(=O)NNC(=S)NC(=O)C(c1ccccc1)c1ccccc1
inactive: outcome [2] | outcome [3] | outcome [4] | outcome [5] | outcome [6] | outcome [7] | outcome [16] | outcome [8] | outcome [10] | outcome [12] | outcome [13] | outcome [15]
active: activation [1] 122% | activation [9] 42% | activation [11] 96.7% | activation [14] 31.6%

OC1(c2ccccc2)CN(c2ccccc2)C2=[N+]1CCS2 (centres undefined)
inactive: outcome [1] | outcome [2] | outcome [3] | outcome [4] | outcome [6] | outcome [7] | outcome [8] | outcome [10] | outcome [11] | outcome [12] | outcome [13] | outcome [14] | outcome [15]
active: inhibition [5] 89% | activation [9] 34%

COc1ccc(CCN(C)CCN2C(=O)c3ccccc3C2=O)cc1OC
active: activation [1] 252% | activation [2] 103% | inhibition [6] 43% | activation [11] 96.5% | inhibition [12] 1.2%
inactive: outcome [3] | outcome [4] | outcome [5] | outcome [7] | outcome [8] | outcome [9] | outcome [10] | outcome [13] | outcome [14] | outcome [15]

CC(Oc1ccc(Cl)cc1)C(=O)NNC(=S)NC(=O)c1ccco1 (centres undefined)
inactive: outcome [2] | outcome [3] | outcome [4] | outcome [5] | outcome [6] | outcome [7] | outcome [16] | outcome [8] | outcome [9] | outcome [10] | outcome [12] | outcome [13] | outcome [15]
active: activation [1] 192% | activation [11] 104% | activation [14] 29.1%

Cc1onc(-c2ccccc2)c1C(=O)NNC(=S)NC(=O)c1ccc(F)cc1
inactive: outcome [2] | outcome [3] | outcome [4] | outcome [5] | outcome [6] | outcome [7] | outcome [16] | outcome [8] | outcome [10] | outcome [12] | outcome [13] | outcome [15]
active: activation [1] 201% | activation [9] 27.5% | activation [11] 110% | activation [14] 58.7%

Cc1cccc(C(=O)NNC(=S)NC(=O)c2cccs2)c1
inactive: outcome [2] | outcome [3] | outcome [4] | outcome [5] | outcome [6] | outcome [7] | outcome [16] | outcome [8] | outcome [9] | outcome [10] | outcome [12] | outcome [13] | outcome [15]
active: activation [1] 158% | activation [11] 124% | activation [14] 36.4%

COc1ccc(C(CNC(=O)c2cccc3cccnc23)N(C)C)cc1 (centres undefined)
active: activation [1] 132% | inhibition [6] 80% | activation [9] 33%
inactive: outcome [2] | outcome [3] | outcome [4] | outcome [5] | outcome [7] | outcome [8] | outcome [10] | outcome [11] | outcome [12] | outcome [13] | outcome [14] | outcome [15]

Cc1cccc(C(=O)NC(=S)NNC(=O)c2ccccc2Cl)c1
active: activation [1] 201% | activation [9] 34% | activation [11] 138% | activation [14] 85.8%
inactive: outcome [2] | outcome [3] | outcome [4] | outcome [5] | outcome [6] | outcome [7] | outcome [16] | outcome [8] | outcome [10] | outcome [12] | outcome [13] | outcome [15]

CCn1c(SCC(=O)c2cc(C)n(CC3CCCO3)c2C)nc2ccccc21 (centres undefined)
active: inhibition [5] 69% | activation [9] 65%
inactive: outcome [1] | outcome [2] | outcome [3] | outcome [4] | outcome [6] | outcome [7] | outcome [8] | outcome [10] | outcome [11] | outcome [12] | outcome [13] | outcome [14] | outcome [15]

O=C(Nc1nnc(-c2cccs2)o1)c1cccc(C(F)(F)F)c1
active: activation [1] 151% | activation [11] 57.6% | activation [14] 29.9%
inactive: outcome [2] | outcome [3] | outcome [4] | outcome [5] | outcome [6] | outcome [7] | outcome [16] | outcome [8] | outcome [9] | outcome [10] | outcome [12] | outcome [13] | outcome [15]
